The panel holds about 83,000 compounds, 20% with a hit somewhere; the sample as a whole holds those more often.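 In brief: 96-well plates, 48 h treatment, single concentration, percent growth endpoint.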 Values without a mark were called inactive. Activity calls are given as the source filed them. How the source made its calls: active means growth percent below 10; inactive means the rest.

Some test systems named below: T-47D breast; BT-549 breast; MDA-MB-435 melanoma; SW-620 colon; MCF7 breast; HCT-116 colon; HCC-2998 colon; KM12 colon.
Common to all, as to assay: NCI-60 one-dose screen, 48 h (100 = growth as untreated, 0 = no growth, -100 = all killed)
Common to all, as to conditions: 10 µM unless noted

Consider `C#Cc1cccc(NC(=O)Nc2cccc(N=C=S)c2)c1`, for which the growth in the experiment with T-47D breast was 100% [8.25 µM]; in the experiment with BT-549 breast, 102% [8.25 µM]; with MDA-MB-435 melanoma, 97.3% [8.25 µM]; in the experiment with SW-620 colon it was 104% [8.25 µM]; in the experiment on MCF7 breast, 86.1% [8.25 µM]; with HCT-116 colon, 95.5% [8.25 µM]. For the same compound, the growth in the experiment with HCC-2998 colon is 105% [8.25 µM]; with KM12 colon it was 106% [8.25 µM].
On to `O=C(CCN1CCCC1)Nc1ccc2c(Nc3ccccc3)c3ccccc3nc2c1`, for which the growth was 18.6% with T-47D breast; 41% in the experiment on BT-549 breast; -93.5% (active) in the experiment on MDA-MB-435 melanoma; -27.9% (active) in the experiment on SW-620 colon; -13.5% (active) in the experiment with MCF7 breast; -45.4% (active) with HCT-116 colon. For the same compound, the growth in the experiment with HCC-2998 colon was -74.1% (active); in the experiment with KM12 colon, 16.1%.
In the case of `Cc1nn(-c2ccccc2)c(N2CCOCC2)c1/C=N/N=c1\sc2ccccc2n1C`, the growth is 51.7% with T-47D breast; 81.5% in the experiment with BT-549 breast; 92.1% in the experiment with MDA-MB-435 melanoma; 82.7% in the experiment with SW-620 colon; 68.5% in the experiment with MCF7 breast; 49.6% in the experiment with HCT-116 colon. In addition, the growth in the experiment on HCC-2998 colon was 106%; with KM12 colon, 81.4%.
For `COC(=O)C1=C(C(=O)ONCCN(C)C)C2C=CC1(C(Cc1ccccc1)Nc1ccc(F)cc1)O2` (stereo not given), the growth with T-47D breast was -0.816% (active); with BT-549 breast it was 122%; with MDA-MB-435 melanoma, 101%; in the experiment on SW-620 colon, 51.8%; in the experiment with MCF7 breast, 97.5%; in the experiment with HCT-116 colon, -48.9% (active). Besides, the growth is 107% in the experiment with HCC-2998 colon and 94.8% in the experiment with KM12 colon.
Regarding `O=C1Nc2c(ccc(Cl)c2Cl)/C1=C/c1ccccn1`, the growth with T-47D breast was 56.9%; with BT-549 breast it was 92.1%; with MDA-MB-435 melanoma it was 77.2%; with SW-620 colon, 76.8%; with MCF7 breast it was 29%; in the experiment on HCT-116 colon it was 24.2%. Also, the growth was 85.1% with HCC-2998 colon and 87.1% with KM12 colon.
As to `CC(=O)c1c(C)[nH]c(-c2nc3ccc(N4CCN(C)CC4)cc3[nH]2)c1-c1ccccc1`, the growth is 20.3% in the experiment with T-47D breast; 81.9% in the experiment on BT-549 breast; 19.8% with MDA-MB-435 melanoma; 54.8% in the experiment with SW-620 colon; 7.32% (active) in the experiment with MCF7 breast; 59.6% in the experiment with HCT-116 colon. Moreover, the growth was 27.8% with HCC-2998 colon and 39.7% with KM12 colon.
`OC1(c2ccc(Cl)c(C(F)(F)F)c2)CCN(CCCC(c2ccc(F)cc2)c2ccc(F)cc2)CC1`: the growth in the experiment with T-47D breast is -62.1% (active); in the experiment on BT-549 breast, -92.8% (active); with MDA-MB-435 melanoma, -91.6% (active); in the experiment on SW-620 colon, -100% (active); with MCF7 breast it was -90.3% (active); in the experiment with HCT-116 colon it was -92.3% (active). The results for the growth in the experiment with HCC-2998 colon and in the experiment on KM12 colon were -97.2% (active) and -99.2% (active), respectively.
Turning to `CCCCCOc1ccc(/C=N/Nc2cc(C)nc3ccc(Br)cc23)cc1`, the growth in the experiment on T-47D breast was 83.4%; with BT-549 breast, 103%; with MDA-MB-435 melanoma, -46.9% (active); in the experiment on SW-620 colon, -61.2% (active); with MCF7 breast, -73% (active); in the experiment with HCT-116 colon, -79.9% (active). Moreover, the growth in the experiment with HCC-2998 colon was -58.3% (active); in the experiment on KM12 colon it was -65.5% (active).
For `N#Cc1ccc(-c2ccc3c(c2)NC(=O)/C3=C\c2ccc[nH]2)cc1`, the growth is 9.73% (active) with T-47D breast; 24.1% in the experiment with BT-549 breast; 102% in the experiment on MDA-MB-435 melanoma; 102% in the experiment on SW-620 colon; 15.3% in the experiment with MCF7 breast; 104% in the experiment with HCT-116 colon. The growth is 58.5% in the experiment on HCC-2998 colon and 60.8% in the experiment with KM12 colon.
As for `O=C1c2ccccc2C(=O)c2c(NCCN=Cc3ccccc3O)cccc21`, the growth in the experiment on T-47D breast is 63.6%; with BT-549 breast, 73.4%; with MDA-MB-435 melanoma, 71.5%; in the experiment on SW-620 colon, 35.4%; in the experiment on MCF7 breast, 32.4%; in the experiment with HCT-116 colon it was 15.4%. The growth is 30.9% in the experiment on HCC-2998 colon and 48.7% with KM12 colon.
With `COc1ccc(-c2c(-c3ccccc3)noc2N)cc1OC`, the growth with T-47D breast is 99.6%; in the experiment on BT-549 breast it was 105%; with MDA-MB-435 melanoma, 91%; in the experiment with SW-620 colon, 118%; in the experiment on MCF7 breast it was 91.2%; with HCT-116 colon, 100%. The growth was 110% in the experiment with HCC-2998 colon and 94.7% with KM12 colon.
With `CCN1C(=O)N(CC)C2C1NN=c1s/c(=C3\C(=O)Nc4ccccc43)c(=O)n12` (stereo not given), the growth in the experiment with T-47D breast was 15.6%; in the experiment with BT-549 breast, 59.8%; in the experiment on MDA-MB-435 melanoma, -27.3% (active); with SW-620 colon, 26.1%; with MCF7 breast it was 28.7%; with HCT-116 colon, 14.2%. Moreover, the figures for the growth with HCC-2998 colon and in the experiment on KM12 colon were 31.8% and 15.1%, respectively.
`CC[C@H](CC[C@@H](C)[C@H]1CC[C@H]2[C@@H]3CC=C4C[C@@H](OCCc5nn[nH]n5)CC[C@]4(C)[C@H]3CC[C@]12C)C(C)C`: the growth in the experiment on T-47D breast is 90.2%; with BT-549 breast it was 116%; with MDA-MB-435 melanoma, 112%; in the experiment with SW-620 colon, 121%; with MCF7 breast, 101%; in the experiment with HCT-116 colon it was 95.1%. Moreover, the growth in the experiment on HCC-2998 colon was 109%; in the experiment on KM12 colon, 100%.
Regarding `O=S(=O)(NCCCNc1nccc(-c2c(-c3ccccc3)nc3occn23)n1)c1ccc(Cl)cc1`, the growth is 58.9% with T-47D breast; 104% in the experiment on BT-549 breast; 64.3% in the experiment with MDA-MB-435 melanoma; 108% in the experiment on SW-620 colon; 60.5% in the experiment with MCF7 breast; 68.4% with HCT-116 colon. For the same compound, the growth is 102% with HCC-2998 colon and 95.7% in the experiment on KM12 colon.
With `COc1cccc(CCC(=O)c2cc3c(N)c(C(=O)Nc4cccc(Cl)c4C)sc3nc2C)c1`, the growth in the experiment with T-47D breast was 28.2%; with BT-549 breast, 50.6%; in the experiment on MDA-MB-435 melanoma, -54.8% (active); in the experiment with SW-620 colon it was 34%; in the experiment on MCF7 breast it was 11.3%; in the experiment with HCT-116 colon, 13%. For the same compound, the growth in the experiment on HCC-2998 colon is 6.58% (active); with KM12 colon, 19.6%.

The values above are taken from PubChem BioAssay (NCI).
